High-throughput results: PubChem, National Center for Advancing Translational Sciences (NCATS)
Shiga toxin inh = A qHTS for Small Molecule Inhibitors of Shiga Toxin; Vero cells, Shiga toxin protein synthesis inhibition reporter; inhibition, % at 38.7 µM; 290,000 tested, 9.2% active; AID 2315, 2010; in the data active = inhibition mostly above about 28%, no sharp cut-off; inactive = mostly below about 43%; note: 0% is about no effect
Cycloheximide cs = Cycloheximide Counterscreen for Small Molecule Inhibitors of Shiga Toxin; 300,000 tested, 12% active; AID 2314, 2010; cell reporter, cycloheximide protein synthesis inhibition counterscreen; max response, %; in the data active = max response mostly above about 13%, no sharp cut-off; inactive = mostly below about 14%; note: read at 38.3 µM for the half of the compounds with a filed dose; 0% is about no effect
Pf growth 96h = Primary qHTS for delayed death inhibitors of the malarial parasite plastid, 96 hour incubation. 320,000 tested, 6.9% active. Potency, µM (series often up to 28.7 µM), for the others: at the top dose activity change, negative = inhibition, most hits filed as inhibitors. AID 504834, 2011. P. falciparum luciferase reporter growth, 96 h; note: potency is the fitted concentration of half-maximal effect; % is set by controls: 0 for no effect and ±100 for the full control effect
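P. falciparum expressing integrated firefly luciferase, in erythrocytes at 2% hematocrit, 0.05% parasitemia, incubated with compounds 96 h at 37 C, 5% CO2. Growth inhibition read as loss of luminescence; two-generation exposure targets delayed-death apicoplast inhibitors.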
NS1 function inh = qHTS Assay for Inhibitors of Influenza NS1 Protein Function | Potency, µM (doses to about 46.1 µM), inactives show top-dose activity, positive = more growth | 270,000 tested, 0.4% active; calls by dose curve; note: potency is the fitted concentration of half-maximal effect; actives are rising curves; nearly all actives have a fitted effect of over 50% in size
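Compounds were scored for reversing the slow growth caused by influenza A NS1 in S. cerevisiae, measured by optical density at 600 nm. Assay medium contained 2% galactose at pH 6.0; NS1-free yeast of the same strain were the positive control.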
Pf growth 48h = Primary qHTS for delayed death inhibitors of the malarial parasite plastid, 48 hour incubation; 310,000 tested, 5.9% active; Potency, µM (top dose mostly 28.7 µM), for inactives: at the highest dose activity change, negative = inhibition, hits mostly inhibitors; P. falciparum luciferase growth in erythrocytes, 48 h; AID 504832, 2011; note: potency is the fitted concentration of half-maximal effect; % is set by controls: 0 for no effect and ±100 for the full control effect
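Firefly luciferase activity from engineered P. falciparum reports growth; inhibitors lower the luminescent signal. Cultures contained 2% hematocrit erythrocytes at 0.1% final parasitemia.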
An asterisk follows results filed as active; i = inactive; u = inconclusive; x = no result shown; + = active, no number; ! = not confirmed by another sample; [ ] = remark or other dose. Shown are actives, neighbours in structure and some others; about 21% of the full set was active somewhere. Unless noted, calls come from the whole dose curve; as a rule, active = well fitted inhibition curve with a large enough effect; inconclusive = small, poorly fitted or top-dose-only effect, or another doubt; inactive = no such curve, though single readings can be large or run the other way.

SMILES	Shiga toxin inh	Cycloheximide cs	Pf growth 96h	NS1 function inh	Pf growth 48h
CC(=O)OC1C[C@H](O[C@@H]2C(O)C[C@H](O[C@@H]3C(O)C[C@@H](OC4CC[C@]5(C)C(CCC6C5CC(O)[C@@]5(C)C(C7=CC(=O)OC7)CC[C@@]65O)C4)OC3C)OC2C)O[C@H](C)[C@H]1O[C@H]1OC(CO)C(O)C(O)C1O (stereo partly specified)	x	x	4.8µM*	x	8.5µM*
CC(NC(=O)c1cc(COc2ccc3ncccc3c2)on1)c1ccc(F)cc1 (stereo unspecified)	7	5	-2%	-2%	u
CCO[C@H]1OC(C(=O)N2CCN(Cc3ccccc3)CC2)=C[C@@H](C)[C@@H]1CCCO	-7	-1	0%	-3%	4%
CCCOc1ccc(C2c3c(oc4ccccc4c3=O)C(=O)N2CCCN2CCOCC2)cc1 (stereo unspecified)	-8	1	u	13%	u
Cc1cccc(-n2c(N)c(-c3nc4ccccc4n3C)c3nc4ccccc4nc32)c1	-6	-2	7.4µM*	14%	10µM*
CC1CCCC(C)N1C(=O)COC(=O)c1ccc(F)c(S(=O)(=O)N2CCOCC2)c1 (stereo unspecified)	-3	1	-12%	3%	-3%
CC(C)Cn1c(CNC(=O)c2ccccc2)nc2ccccc21	-5	3	53%	-47%	16%
N#Cc1c(-c2ccc(Cl)cc2)ccnc1N1CCOCC1	46*	26*	4.7µM*	x	u
CCOc1ccccc1Nc1nnc(SCC(=O)Nc2nc(-c3ccc(OC)cc3)cs2)s1	19	10	u	12%	u
CC(C)c1ccc(/C=N/NC(=O)c2c(Cl)cnn2C)cc1	+	46*	161%	-32%	218%
CC(C)OP(C)(=O)CN1CCN(CP(C)(=O)OC(C)C)CC1 (stereo unspecified)	-8	0	0.52µM*	6%	8%
CC(C)NC(=O)Cn1cc(S(=O)(=O)N2CCCC2)c(S(=O)(=O)N2CCCC2)c1	-3	-2	-19%	2%	43%
Nc1[nH][nH]c(=O)c1N=Nc1cccc(Cl)c1	-1	13	44%	-1%	43%
O=C(O)c1ccccc1S(=O)(=O)CC(=O)N1CCCCC1	-13	-3	-5%	-1%	51%
C=CCOc1ccccc1CN1CCC(n2nccc2NC(=O)C2CC2)CC1	-5	-3	-22%	10%	0%
Cc1ccc(OCC(=O)N/N=C\c2ccc(-c3cccc(C(=O)O)c3)o2)c(C)c1	177*	74*	-19%	-3%	51%
O=C(NCCCc1ccccc1)c1ccccc1O	60*	54*	-21%	-249%	x
N#C/C(=C\c1cccs1)C(=O)Nc1ccccn1	40	36*	3%	-2%	18%
Cc1ccc(-c2cc(C(=O)NCc3ccco3)c3ccccc3n2)s1	29	9.3*	-3%	4%	6%
Cc1ccc(NC(=O)CCc2nnc3ccc(NCc4ccco4)nn23)cc1	18	35*	u	6%	u
COc1ccccc1Cc1nc(-c2ccncc2)no1	21	20*	-5%	-8%	28%
Cc1c2cnn(CC(=O)N3CCC4(CC3)OCCO4)c(=O)c2c(C)n1Cc1ccccc1F	-5	-3	0.01µM*	17%	3%
Cc1ccc(N(C)C(=O)c2cc(S(=O)(=O)N3CCCC3)cn2C)cc1	14	-2	8%	13%	-1%
Cc1cc(=O)[nH]n(CCO)c1=O	6	0	50%	0%	38%
CC(=O)c1cn(CC(=O)NCc2ccco2)c2ccccc12	130*	28	u	-8%	67%
SMILES	Shiga toxin inh	Cycloheximide cs	Pf growth 96h	NS1 function inh	Pf growth 48h
Cc1ccc(C(=O)NNC(=O)C2CC2)cc1Br	-28	0	28%	-6%	14%
COc1ccc2[nH]c(=O)c(CN(Cc3cccnc3)Cc3nnnn3CC3CCCO3)cc2c1 (stereo unspecified)	-6	-5	u	1%	u
COc1ccc(CNC(=O)C2CCN(S(=O)(=O)c3c(C)noc3/C=C/N(C)C)CC2)cc1	-2	-2	u	u	-26%
Cc1ccc2[nH]c3c(c2c1)CCC3=O	16	10	-11%	-59%	-2%
O=C(Nc1ccc(S(=O)(=O)Nc2ccccc2F)cc1)N1CCCCC1	-11	16	u	25%	25%
COc1cc(C=O)ccc1OCc1ccc(Cl)nc1	66*	41*	1%	-6%	154%
ONC(=Nc1ccc(Cl)cc1)c1ccc(Cl)cc1	-1	11	106%	-27%	70%
CCN(c1ccccc1)S(=O)(=O)c1nnc(NC(=O)C(C)C)s1	-2	-3	24%	2%	-6%
CC(=O)Nc1ccc2oc(-c3ccccc3)nc2c1	93*	41*	-16%	x	i
COC(=O)/C(=C/c1ccco1)NC(=O)c1ccco1	-17	-1	-8%	14%	11%
CC(C)(C)c1ccc(NC(=O)c2ccc(=O)[nH]n2)cc1	111*	54*	422%	-3%	161%
Cc1ccc2nc(C)c(C(=O)NN=C3CCCCCC3)n2c1	-12	0	u	3%	3%
CC(/C=N/NC(=O)c1nn(C)c(C)c1Br)=C\c1ccccc1	117*	63*	-1%	-50%	54%
CCNC(=S)N1CCCC(c2nc3ccc(C)cc3[nH]2)C1 (stereo unspecified)	29	9	31%	-35%	-11%
COc1ccc(N=Nc2c(C)[nH][nH]c2=O)cc1	103*	35*	u	x	96%
Cn1nc(C(=O)Nc2nc(-c3ccc(F)cc3)cs2)ccc1=O	-3	-1	1%	-4%	-4%
CN(C[C@H](Cc1ccccc1)N(C[C@H](Cc1ccccc1)N(CC1(c2ccccc2)CC1)N=O)N=O)N=O	-17	1	10µM*	8%	u
COc1cc(OC)cc(C(=O)NCC2CCCN(C(=O)c3csc(C)n3)C2)c1 (stereo unspecified)	-6	1	u	4%	8%
Fc1ccccc1CSc1nc2ccccc2[nH]1	86*	54*	237%	-79%	x
c1ccc(COc2ccc(OCCN3CCCCC3)cc2)cc1	47*	87*	u	13%	44%
CC(/C=N/NC(=O)c1c(Br)cnn1C)=C\c1ccccc1	47*	25*	36%	-21%	32%
COc1ccc2oc(=O)c(C(C)=O)cc2c1	-2	-2	-24%	3%	x
Cc1cc(C)n(CC(C)NC(=O)c2cc(COc3ccc(F)c(F)c3)on2)n1 (stereo unspecified)	28*	19*	u	-23%	0%
CCCn1c(NC(=O)c2ccccc2)nc2ccccc21	32	17	54%	-113%	u
COc1cc(C=O)ccc1OCc1ccncc1	-4	-2	u	2%	-7%
SMILES	Shiga toxin inh	Cycloheximide cs	Pf growth 96h	NS1 function inh	Pf growth 48h
Cc1ccc(-n2c(SCC(=O)Nc3cc(C)on3)nc3c(c2=O)SC(C)C3)cc1 (stereo unspecified)	12	1	u	-2%	0.83µM*
Cc1cccc(C(=O)N[C@H](C(=O)Nc2nccs2)C(C)C)c1	-14	-2	-28%	-16%	u
c1ccc(SCc2nc(-c3ccncc3)no2)cc1	84*	44*	x	-6%[9.22 µM]	-31%
CC(=O)N(NC(N)=O)C(C)CC(=O)C1C(C)C=CCC1(C)C (stereo unspecified)	-12	-2	43%	3%	39%
CCC(=C(c1ccc(OC)cc1)c1ccc(OC)cc1)c1cn(CC(O)CN2CCN(C)CC2)c2ccccc12 (stereo unspecified)	-27	-6	x	17%	9.3µM*
CC(C)(C)NC(=O)NC(=O)CSc1ncccn1	2	14	53%	x	13%
